Records with an inconclusive call do not appear. The source made the active and inactive calls. Unless noted, the call rests on the fitted dose curve.
What was measured:
[1] = target: Lysosomal acid glucosylceramidase (Homo sapiens) (UniProt P04062); test: Glucocerebrosidase-p2 (AID 348; in the data active means potency below about 10 µM; further: potency means the concentration at half of the fitted maximal effect); settings: purified GBA, blue fluorogenic substrate, 40 min
Procedure, shortened: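 Normal human glucocerebrosidase (0.2 nM) with blue fluorogenic substrate (80 uM final) in citrate/phosphate pH 5.9 with 10mM sodium taurocholate, 0.01% tween-20; 40 min RT, NaOH/glycine stop; fluorescence Ex 365/Em 440; AC50 from a titration from 0.6 nM upwards.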

[2] = target: Cytochrome P450 1A2 (Homo sapiens) (UniProt P05177); test: p450-cyp1a2 (AID 410); settings: recombinant CYP1A2, luciferin-ME demethylation, luminescence; series mostly up to 11.4 µM; further: potency means the concentration at half of the fitted maximal effect;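 on activity change, negative = inhibition: -100% = full effect of reference inhibitor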
Cytochrome P450 1A2 (Homo sapiens), sequence (P05177 whole entry, looked up): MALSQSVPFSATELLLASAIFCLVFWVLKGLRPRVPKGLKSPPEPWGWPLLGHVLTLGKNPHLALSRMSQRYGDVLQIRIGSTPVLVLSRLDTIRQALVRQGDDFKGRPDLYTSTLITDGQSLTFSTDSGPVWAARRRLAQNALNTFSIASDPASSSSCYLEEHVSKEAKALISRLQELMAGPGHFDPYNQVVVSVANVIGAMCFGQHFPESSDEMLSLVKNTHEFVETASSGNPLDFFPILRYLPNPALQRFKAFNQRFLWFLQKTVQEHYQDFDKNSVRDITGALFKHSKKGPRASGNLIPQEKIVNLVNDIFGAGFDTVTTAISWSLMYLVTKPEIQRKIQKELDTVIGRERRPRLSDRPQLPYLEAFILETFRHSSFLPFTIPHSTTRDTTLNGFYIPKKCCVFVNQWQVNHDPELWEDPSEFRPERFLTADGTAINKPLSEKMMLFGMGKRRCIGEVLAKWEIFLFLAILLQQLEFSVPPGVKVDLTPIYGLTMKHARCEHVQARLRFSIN
Procedure, shortened: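 Read-out is luminescence from luciferin produced by CYP1A2 demethylation of Luciferin-ME (100uM, at Km). Detection reagent stopped the 60 min NADPH-dependent reaction; signals were normalized to 57 uM furafylline.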

[3] = Stat Signaling Pathway (AID 446; active means well fitted curve in either direction with a large enough effect, not every such curve was filed as active;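 further: ME-180 cervical cancer cells given 40 pM IL-6 alongside compound; SIE-controlled beta-lactamase reporter measured as 460/530 nm FRET emission ratio; on the % scale 0 is the no-effect control and ±100 the full control effect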); settings: ME-180 SIE beta-lactamase reporter, IL-6 stimulated, 5 h; at 7.69 µM (top of the series) unless noted
Procedure, shortened: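 Normalization used AC90 stimulation (300 pM IL-6) and AC90 inhibition (125 nM pan-JAK inhibitor at 40 pM IL-6). The underlying signal is SIE-driven beta-lactamase in ME-180 cells after 5 h IL-6 exposure with compound.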

[4] = target: Glucocorticoid receptor (Homo sapiens) (UniProt P04150); test: GR-GFP Redistribution (AID 450;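 active means compounds whose dose series gives a full or clear partial fitted curve of increased nuclear translocation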; further: potency means the concentration at half of the fitted maximal effect); settings: U2OS GR-GFP nuclear translocation, laser cytometry, 2 h
Glucocorticoid receptor (Homo sapiens), sequence (P04150 whole entry, looked up, the tested form may be a part): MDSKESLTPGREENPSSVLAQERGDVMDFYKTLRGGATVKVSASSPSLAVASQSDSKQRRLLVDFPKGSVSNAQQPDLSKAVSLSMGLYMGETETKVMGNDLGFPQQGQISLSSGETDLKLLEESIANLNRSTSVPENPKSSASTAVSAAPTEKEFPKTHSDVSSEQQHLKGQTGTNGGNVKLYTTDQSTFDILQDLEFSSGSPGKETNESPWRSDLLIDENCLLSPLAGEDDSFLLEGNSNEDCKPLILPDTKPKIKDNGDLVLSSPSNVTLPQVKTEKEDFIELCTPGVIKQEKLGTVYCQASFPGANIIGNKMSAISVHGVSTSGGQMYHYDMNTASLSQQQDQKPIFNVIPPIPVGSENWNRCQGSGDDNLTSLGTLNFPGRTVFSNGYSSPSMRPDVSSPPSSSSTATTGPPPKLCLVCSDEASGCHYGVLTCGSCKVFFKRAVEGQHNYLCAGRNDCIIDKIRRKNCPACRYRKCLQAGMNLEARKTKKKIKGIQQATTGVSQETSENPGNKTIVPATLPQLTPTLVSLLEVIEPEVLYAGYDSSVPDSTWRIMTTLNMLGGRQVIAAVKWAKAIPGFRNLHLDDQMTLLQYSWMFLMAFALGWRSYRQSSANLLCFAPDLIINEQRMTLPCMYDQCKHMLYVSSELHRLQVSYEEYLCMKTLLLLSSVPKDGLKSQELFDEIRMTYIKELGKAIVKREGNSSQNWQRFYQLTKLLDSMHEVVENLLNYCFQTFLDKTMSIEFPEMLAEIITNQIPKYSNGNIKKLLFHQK

[5] = target: Glucocorticoid receptor (Homo sapiens) (UniProt P04150); test: GR-EFC Redistribution (AID 451); settings: CHO-K1 GR-EFC translocation, beta-gal luminescence, 2 h; further: potency means the concentration at half of the fitted maximal effect
Procedure, shortened: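 CHO-K1 cells expressing nuclear EA and GR-ED fragments of b-gal; compounds titrated up to 46 uM final, 2 h at 37 C. GR nuclear translocation read as complemented b-gal luminescence after 1 h RT detection.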

[6] = target: Mitogen-activated protein kinase 10 (Mus musculus) (UniProt Q61831); test: JNK3 AlphaScreen Assay (AID 530; active means well fitted curve in either direction with a large enough effect, not every such curve was filed as active;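 further: kinase came from lysate of stimulated human HepG2 cells; signal reports phosphorylation of biotinylated GST-cJun 1-79 at Ser73 with 10 µM ATP; on the % scale 0 is the no-effect control and ±100 the full control effect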); settings: JNK3 lysate, c-Jun phosphorylation; series mostly up to 11.4 µM
Procedure, shortened: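 HepG2 lysate (IL-1b/TNFa pre-activated) + biotin-GST-cJun 1-79 + anti-pSer73 cJun; cpd titration, 15 min RT; ATP 10 uM start; Tris pH 7.6, MgCl2, DTT, vanadate; beads in EDTA buffer; AlphaScreen.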

[7] = target: 3',5'-cyclic-AMP phosphodiesterase 4B (Homo sapiens) (UniProt Q07343); test: qHTS Assay for Inhibitors of PDE-IV (AID 607; active means well fitted activation curve with a large enough effect in the main read-out, with a control signal flat, not every such curve was filed as active; further: % of control where 0% means no effect); settings: HEK293 ACTOne CNG channel cells, membrane potential fluorescence; series mostly up to 22.9 µM
3',5'-cyclic-AMP phosphodiesterase 4B (Homo sapiens), sequence (Q07343 whole entry, looked up): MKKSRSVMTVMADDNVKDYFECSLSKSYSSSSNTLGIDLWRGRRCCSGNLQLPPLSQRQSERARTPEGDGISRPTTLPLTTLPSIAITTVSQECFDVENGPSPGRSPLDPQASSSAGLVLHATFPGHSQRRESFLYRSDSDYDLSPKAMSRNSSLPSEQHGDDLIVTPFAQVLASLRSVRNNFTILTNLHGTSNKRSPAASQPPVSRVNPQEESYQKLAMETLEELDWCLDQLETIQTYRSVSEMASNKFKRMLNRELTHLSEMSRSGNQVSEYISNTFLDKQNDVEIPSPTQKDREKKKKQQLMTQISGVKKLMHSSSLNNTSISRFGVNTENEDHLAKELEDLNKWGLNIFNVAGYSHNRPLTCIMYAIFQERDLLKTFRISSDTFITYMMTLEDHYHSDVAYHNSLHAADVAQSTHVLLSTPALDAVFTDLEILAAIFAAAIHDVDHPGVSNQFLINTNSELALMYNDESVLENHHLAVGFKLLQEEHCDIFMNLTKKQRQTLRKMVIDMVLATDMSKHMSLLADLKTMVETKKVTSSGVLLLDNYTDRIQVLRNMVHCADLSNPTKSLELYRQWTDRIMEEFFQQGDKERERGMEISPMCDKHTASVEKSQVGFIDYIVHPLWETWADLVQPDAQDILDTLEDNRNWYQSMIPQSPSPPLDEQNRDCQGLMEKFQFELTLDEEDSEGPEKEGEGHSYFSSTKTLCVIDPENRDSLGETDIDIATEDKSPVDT
Procedure, shortened: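 HEK293 ACTOne cells with CNG channel (1000/well), endogenous PDE4; membrane potential dye, compounds up to 22.9 uM final. Fluorescence Ex 535/Em 590; RO 20-1724 (100 uM final) as reference.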

[8] = target: Cytochrome P450 2C19 (Homo sapiens) (UniProt P33261); test: qHTS Assay for Inhibitors and Substrates of Cytochrome P450 2C19 (AID 899; active means well fitted curve in the direction sought with a large enough effect; an effect the other way counts as inactive or inconclusive; further: potency means the concentration at half of the fitted maximal effect; nearly all actives have a fitted effect of over 60% in size); settings: recombinant CYP2C19, luciferin-H EGE luminescence; series mostly up to 11.4 µM
Cytochrome P450 2C19 (Homo sapiens), sequence (P33261 whole entry, looked up): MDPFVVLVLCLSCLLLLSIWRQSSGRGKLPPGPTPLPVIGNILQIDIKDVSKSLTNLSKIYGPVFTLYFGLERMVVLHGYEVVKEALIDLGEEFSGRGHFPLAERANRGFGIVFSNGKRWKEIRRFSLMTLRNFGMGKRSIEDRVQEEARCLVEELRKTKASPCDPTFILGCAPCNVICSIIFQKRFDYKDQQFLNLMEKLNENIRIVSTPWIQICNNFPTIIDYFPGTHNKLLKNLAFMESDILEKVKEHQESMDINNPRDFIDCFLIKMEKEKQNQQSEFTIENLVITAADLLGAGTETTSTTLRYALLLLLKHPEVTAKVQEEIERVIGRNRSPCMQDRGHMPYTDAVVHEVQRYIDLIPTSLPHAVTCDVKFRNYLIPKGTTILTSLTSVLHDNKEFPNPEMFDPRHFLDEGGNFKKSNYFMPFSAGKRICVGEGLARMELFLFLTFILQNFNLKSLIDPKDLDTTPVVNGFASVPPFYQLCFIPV
Procedure, shortened: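 5 nM human CYP2C19 with 10uM Luciferin-H EGE (at KM) in 50mM KPO4, compound preincubated 10 min at 37C, then NADPH regeneration for 60 min at 37C. Luciferin read by luminescence after detection reagent; normalized to 57uM ketoconazole as full inhibition.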

[9] = target: Cytochrome P450 2D6 (Homo sapiens) (UniProt P10635); test: qHTS Assay for Inhibitors and Substrates of Cytochrome P450 2D6 (AID 891; active means well fitted curve in the direction sought with a large enough effect; an effect the other way counts as inactive or inconclusive; further: potency means the concentration at half of the fitted maximal effect; nearly all actives have a fitted effect of over 60% in size); settings: recombinant CYP2D6, luciferin-ME EGE luminescence; series mostly up to 11.4 µM
Cytochrome P450 2D6 (Homo sapiens), sequence (P10635 whole entry, looked up): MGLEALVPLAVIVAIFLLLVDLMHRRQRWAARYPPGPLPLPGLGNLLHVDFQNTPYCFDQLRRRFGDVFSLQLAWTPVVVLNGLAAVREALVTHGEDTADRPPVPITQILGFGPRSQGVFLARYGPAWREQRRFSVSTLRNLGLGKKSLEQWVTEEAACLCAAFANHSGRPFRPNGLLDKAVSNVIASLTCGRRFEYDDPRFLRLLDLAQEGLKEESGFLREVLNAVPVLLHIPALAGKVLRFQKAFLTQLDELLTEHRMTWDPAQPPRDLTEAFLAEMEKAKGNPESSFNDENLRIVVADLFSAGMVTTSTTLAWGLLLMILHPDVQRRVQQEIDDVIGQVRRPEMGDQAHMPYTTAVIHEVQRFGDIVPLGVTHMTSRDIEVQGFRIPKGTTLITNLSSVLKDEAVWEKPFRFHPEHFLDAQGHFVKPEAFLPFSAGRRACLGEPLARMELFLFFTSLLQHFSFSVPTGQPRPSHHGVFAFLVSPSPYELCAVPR
Procedure, shortened: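 Luminescent read-out of luciferin formed by 5 nM human CYP2D6 demethylating 30 uM Luciferin-ME EGE (Km level) over 60 min at room temperature after NADPH regeneration addition. Data normalized to full inhibition by 1.43 uM quinidine.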

[10] = qHTS Assay for Identification of Small Molecule Agonists for Hypoxia Response Element Signaling Pathway (AID 914; active means well fitted activation curve with a large enough effect in the signal ratio, with a control signal flat, not every such curve was filed as active; the % refers to the signal ratio; further: potency means the concentration at half of the fitted maximal effect; on activation: % of control where 0% means no effect); settings: ME-180 (cervical carcinoma) HRE-bla reporter, beta-lactamase ratio, CoCl2, 17 h; activation: stronger effect = higher value
Procedure, shortened: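 Read-out: CCF4 FRET ratio of 460nm to 530nm emission (excitation 405nm) after 2.5 hours at room temperature, taken from HRE-bla ME-180 cells that had been exposed to compound and EC50 CoCl2 for 17 hours.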

[11] = NFAT Signaling Pathway (AID 444; active means well fitted curve in either direction with a large enough effect, not every such curve was filed as active;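 further: carbachol stimulus at about its EC50 of 1 µM final; on the % scale 0 is the no-effect control and ±100 the full control effect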); settings: Jurkat NFAT-bla M1, carbachol, beta-lactamase ratio, 5 h; at 7.69 µM (top of the series) unless noted
Procedure, shortened: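 Jurkat cells with NFAT-driven β-lactamase reporter and co-expressed M1 receptor, stimulated with carbachol (final 1 uM, ~EC50), compound titration, 5 h at 37 °C. CCF4 loaded 1 h at RT; 460/530 nm ratio gave %activity and AC50.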

[12] = target: Cytochrome P450 3A4 (Homo sapiens) (UniProt P08684); test: qHTS Assay for Inhibitors and Substrates of Cytochrome P450 3A4 (AID 884; active means well fitted curve in the direction sought with a large enough effect; an effect the other way counts as inactive or inconclusive; further: nearly all actives have a fitted effect of over 50% in size; further: potency means the concentration at half of the fitted maximal effect; on activity change, negative = inhibition: on the % scale 0 is the no-effect control and ±100 the full control effect); settings: recombinant CYP3A4, Luciferin-PPXE luminescence; series mostly up to 57.1 µM
Cytochrome P450 3A4 (Homo sapiens), sequence (P08684 whole entry, looked up): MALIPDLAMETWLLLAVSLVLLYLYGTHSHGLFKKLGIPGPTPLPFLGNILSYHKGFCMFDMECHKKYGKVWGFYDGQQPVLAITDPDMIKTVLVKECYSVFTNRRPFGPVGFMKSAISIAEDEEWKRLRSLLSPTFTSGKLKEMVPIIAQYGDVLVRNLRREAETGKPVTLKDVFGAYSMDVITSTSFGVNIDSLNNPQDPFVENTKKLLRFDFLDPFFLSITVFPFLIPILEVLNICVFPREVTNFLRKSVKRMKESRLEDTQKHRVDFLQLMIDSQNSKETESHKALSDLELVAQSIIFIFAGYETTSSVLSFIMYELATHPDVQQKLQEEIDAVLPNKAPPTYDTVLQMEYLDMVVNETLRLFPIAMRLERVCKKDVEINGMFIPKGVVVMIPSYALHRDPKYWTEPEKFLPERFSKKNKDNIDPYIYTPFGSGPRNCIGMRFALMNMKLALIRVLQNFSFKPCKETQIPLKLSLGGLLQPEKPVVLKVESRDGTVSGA
Procedure, shortened: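 Luminescent readout of luciferin produced by CYP3A4 (20 nM) dealkylation of Luciferin-PPXE, 25 uM (its KM). NADPH-driven reaction ran 60 min at RT after 10 min compound preincubation; data scaled to 57 uM ketoconazole as 100% inhibition.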

[13] = target: Cytochrome P450 3A4 (Homo sapiens) (UniProt P08684); test: qHTS Assay for Activators of Cytochrome P450 3A4 (AID 885; active means well fitted curve in the direction sought with a large enough effect; an effect the other way counts as inactive or inconclusive; further: nearly all actives have a fitted effect of over 65% in size); settings: recombinant CYP3A4, Luciferin-PPXE luminescence, 60 min; series mostly up to 11.4 µM
Procedure, shortened: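 Human CYP3A4 dealkylates Luciferin-PPXE to luciferin, which luciferase detection converts to light. Substrate was at its KM (25uM), buffer 200mM KPO4, reaction 60 min at RT.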

[14] = Confirmation and Secondary Assay for Modulators of Hemoglobin Beta Chain Splicing at IVS2 654 locus (AID 910; active means well fitted curve in the direction sought with a large enough effect; an effect the other way counts as inactive or inconclusive;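 further: HeLa cells stably carrying EGFP split by mutant beta-globin IVS2-654 intron; % of control where 0% means no effect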); settings: HeLa EGFP-654 splicing reporter, GFP fluorescence, 48 h; series mostly up to 38.3 µM
Procedure, shortened: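 HeLa cells stably expressing EGFP interrupted by β-globin IVS2-654 intron, seeded overnight in Opti-MEM/2% FCS, then treated 2 days at 37 °C. Restored splicing read as total peak GFP intensity per well by laser scanning cytometry (488 nm excitation, 500–520 nm emission); 500 nM antisense PNA as control.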

[15] = Confirmation and Secondary Assay for Modulators of Hemoglobin Beta Chain Splicing at IVS2 705 locus (AID 930; active means well fitted curve in the direction sought with a large enough effect; an effect the other way counts as inactive or inconclusive;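 further: HeLa cells stably expressing the EGFP-705 splicing reporter; GFP fluorescence per well restored by corrected splicing of the IVS2-705 intron in EGFP; % of control where 0% means no effect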); settings: HeLa EGFP-705 splicing reporter, GFP fluorescence, 48 h; series mostly up to 38.3 µM
Procedure, shortened: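 HeLa EGFP-705 reporter; 500 cells/well, o/n 37C 5% CO2; cpd 2 d; 488 ex/500-520 em laser scan; total peak GFP intensity/well. Ref: 500 nM […] antisense PNA.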

[16] = target: Cytochrome P450 2C9 (Homo sapiens) (UniProt P11712); test: qHTS Assay for Inhibitors and Substrates of Cytochrome P450 2C9 (AID 883; active means well fitted curve in the direction sought with a large enough effect; an effect the other way counts as inactive or inconclusive; further: potency means the concentration at half of the fitted maximal effect; nearly all actives have a fitted effect of over 60% in size); settings: recombinant CYP2C9, luciferin-H luminescence, 60 min; series mostly up to 11.4 µM
Cytochrome P450 2C9 (Homo sapiens), sequence (P11712 whole entry, looked up): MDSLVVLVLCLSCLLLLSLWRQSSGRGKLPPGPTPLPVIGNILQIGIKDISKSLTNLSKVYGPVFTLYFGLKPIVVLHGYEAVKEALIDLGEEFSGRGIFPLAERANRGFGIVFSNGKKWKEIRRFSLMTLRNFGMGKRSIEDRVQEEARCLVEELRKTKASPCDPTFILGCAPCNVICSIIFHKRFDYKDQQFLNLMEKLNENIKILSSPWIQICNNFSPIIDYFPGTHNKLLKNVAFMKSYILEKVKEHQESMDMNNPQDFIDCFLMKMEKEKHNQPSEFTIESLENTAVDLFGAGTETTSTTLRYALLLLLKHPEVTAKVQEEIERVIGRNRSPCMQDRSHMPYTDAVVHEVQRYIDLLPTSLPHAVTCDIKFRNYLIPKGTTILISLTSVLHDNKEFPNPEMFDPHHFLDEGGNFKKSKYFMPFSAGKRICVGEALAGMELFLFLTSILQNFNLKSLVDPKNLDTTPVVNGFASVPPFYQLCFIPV
Procedure, shortened: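 Human CYP2C9 (10nM) with Luciferin-H at 100uM (its KM) in 25mM KPO4; compound preincubated 10 min at 37C, then NADPH regeneration for 60 min at 37C. Luciferin read by luminescence after detection reagent; normalized to 57uM sulphaphenazole as full inhibition.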

Lysosomal acid glucosylceramidase (Homo sapiens), sequence (P04062 whole entry, looked up): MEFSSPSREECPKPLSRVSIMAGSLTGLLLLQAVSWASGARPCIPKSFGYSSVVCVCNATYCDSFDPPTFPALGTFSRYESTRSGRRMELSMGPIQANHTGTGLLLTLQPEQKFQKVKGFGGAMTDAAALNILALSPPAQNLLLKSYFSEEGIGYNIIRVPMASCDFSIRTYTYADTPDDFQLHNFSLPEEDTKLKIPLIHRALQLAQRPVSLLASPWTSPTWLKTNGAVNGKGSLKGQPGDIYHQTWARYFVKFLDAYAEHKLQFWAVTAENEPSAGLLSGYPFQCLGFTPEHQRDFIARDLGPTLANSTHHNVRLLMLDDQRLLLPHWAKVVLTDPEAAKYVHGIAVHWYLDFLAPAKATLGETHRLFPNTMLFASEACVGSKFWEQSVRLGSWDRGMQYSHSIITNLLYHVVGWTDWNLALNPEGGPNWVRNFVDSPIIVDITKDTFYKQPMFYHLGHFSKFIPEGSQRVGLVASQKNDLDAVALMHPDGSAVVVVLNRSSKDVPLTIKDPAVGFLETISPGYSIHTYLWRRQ

O=[N+]([O-])c1ccc(S(=O)(=O)Cc2ccccc2)c2nonc12
inactive: Potency [1] > 11.4 µM | activity change, negative = inhibition [2] -5.3% [at 2.29 µM] | activity, negative = inhibition [3] -2.97% | Potency [4] > 46 µM | Potency [5] > 9.22 µM | Potency [6] | Potency [7]
active: Potency [8] 3.16 µM

CN(C)CCCN1c2ccccc2Sc2ccc3ccccc3c21
inactive: Potency [1] > 11.4 µM | activity change, negative = inhibition [2] -2.2% [at 2.29 µM] | activity, negative = inhibition [3] 3.27% | Potency [4] > 46 µM | Potency [5] > 9.22 µM | Potency [6] | Potency [7]
active: Potency [9] 1.26 µM

COc1ccc2nc3cc(Cl)ccc3c(Nc3ccc(O)c(CN4CCN(C)CC4)c3)c2c1
active: Potency [2] 3.98 µM
inactive: Potency [1] > 11.4 µM | activity, negative = inhibition [3] 23% | Potency [4] > 46 µM | Potency [5] > 9.22 µM | Potency [6] | Potency [7] | activation [10] 26.1%

Cc1cccc(CNc2ncnc3ccc(-c4ccc(C(=O)N(C)C)cc4)cc23)c1
inactive: Potency [1] > 11.4 µM | activity change, negative = inhibition [11] -8.36% | Potency [4] > 46 µM | Potency [5] > 46 µM | Potency [6] | Potency [7] | Potency [13] | outcome [14] | outcome [15]
active: Potency [2] 15.8 µM | Potency [12] 2 µM

Nc1nc(Sc2ccc([N+](=O)[O-])c3nonc23)c2[nH]cnc2n1
active: Potency [16] 3.16 µM | Potency [8] 1.58 µM
inactive: Potency [1] > 11.4 µM | activity change, negative = inhibition [2] -26.1% [at 2.29 µM] | activity, negative = inhibition [3] -12.4% | Potency [4] > 46 µM | Potency [5] > 9.22 µM | Potency [6] | Potency [7]

COc1ccc2c(=O)cc(-c3ccncc3)oc2c1OC
inactive: Potency [1] > 11.4 µM | activity change, negative = inhibition [11] 2.62% | activity, negative = inhibition [3] -17.8% | Potency [4] > 46 µM | Potency [5] > 9.22 µM | Potency [6] | Potency [7] | Potency [13]
active: Potency [2] 1.58 µM | Potency [8] 1.58 µM

CCCCNN
inactive: Potency [1] > 11.4 µM | activity change, negative = inhibition [2] -6.5% [at 2.29 µM] | activity change, negative = inhibition [11] 9.69% | activity, negative = inhibition [3] 4.29% | Potency [4] > 46 µM | Potency [5] > 9.22 µM | Potency [6] | Potency [7]

COc1cccc2c1[C@H](CO)N1[C@H](C#N)[C@@H]3C[C@H](C(=O)O)[C@@H]([C@@H]1C2)N3C
inactive: Potency [1] > 11.4 µM | activity change, negative = inhibition [2] -21% [at 2.29 µM] | Potency [4] > 46 µM | Potency [5] > 9.22 µM | Potency [6] | Potency [7]
active: activity change, negative = inhibition [11] -126%

OC[C@@H]1O[C@@H](N2CCN([C@@H]3O[C@@H](CO)[C@@H](O)[C@H](O)[C@H]3O)CC2)[C@@H](O)[C@H](O)[C@H]1O
inactive: Potency [1] > 11.4 µM | activity change, negative = inhibition [2] -9.7% [at 2.29 µM] | activity, negative = inhibition [3] -5.46% | Potency [4] > 46 µM | Potency [5] > 9.22 µM | Potency [6] | Potency [7]

ClC(=Nc1cccc2ccccc12)N(c1ccccc1)c1ccccc1
active: Potency [2] 1 µM | Potency [16] 3.16 µM | Potency [8] 2.51 µM
inactive: Potency [1] > 11.4 µM | activity change, negative = inhibition [11] -2.09% | Potency [4] > 46 µM | Potency [5] > 9.22 µM | Potency [6] | Potency [7] | Potency [13]

CN1CCN(c2ncc3nc(-c4ccc(Cl)cc4)c(=O)n(C4CC4)c3n2)CC1
active: Potency [2] 15.8 µM | Potency [10] 3.16 µM
inactive: Potency [1] > 11.4 µM | Potency [4] > 9.22 µM | Potency [5] > 46 µM | Potency [6] | Potency [7] | Potency [12]

COc1ccc(C(=O)[C@H](Br)[C@H](Br)C(=O)O)cc1
inactive: Potency [1] > 11.4 µM | Potency [4] > 46 µM | Potency [5] > 9.22 µM | Potency [6] | Potency [7]
active: Potency [2] 3.98 µM

COc1cccc(Nc2ncc3nc(-c4ccccc4)c(=O)n(C4CC4)c3n2)c1
active: Potency [10] 3.16 µM
inactive: Potency [1] > 11.4 µM | activity change, negative = inhibition [11] -5.16% | activity, negative = inhibition [3] 28.4% | Potency [4] > 9.22 µM | Potency [5] > 46 µM | Potency [6] | Potency [7]

O=c1c(-c2ccccc2)nc2cnc(N3CCOCC3)nc2n1-c1ccccc1
inactive: Potency [1] > 11.4 µM | Potency [4] > 9.22 µM | Potency [5] > 46 µM | Potency [13]
active: Potency [2] 12.6 µM | Potency [10] 3.16 µM

Oc1c(Cl)cc(C(c2cc(Cl)c(O)c(Cl)c2)C(c2cc(Cl)c(O)c(Cl)c2)c2cc(Cl)c(O)c(Cl)c2)cc1Cl
inactive: Potency [4] > 46 µM | Potency [5] > 9.22 µM | Potency [6] | Potency [7]
active: Potency [1] 5.75 µM | Potency [2] 0.794 µM | Potency [8] 2.51 µM

COc1ccc(-c2csc3c2[N+]2=CCC=C2C3=O)cc1
inactive: Potency [1] > 11.4 µM | Potency [4] > 46 µM | Potency [5] > 9.22 µM | Potency [6] | Potency [7] | Potency [13] | activation [10] 4.84%
active: Potency [2] 0.501 µM | Potency [9] 3.16 µM | Potency [8] 3.98 µM

Reference: PubChem BioAssay (NCATS)
